Laboratory results published in PubChem BioAssay AID372 (MTDP, 2006).
Screen size: about 100,000 compounds; about 770 (0.77%) were called active. The full list was thinned out, with actives kept by preference. Values without a mark were called inactive. No stated cut-off is given here; in the data, active means inhibition above about 50%; inactive means the rest.

These compounds were tested against Gag-Pol polyprotein (Human immunodeficiency virus type 1 group M subtype B (isolate HXB2)) (UniProt P04585) (assay: RNase H inhibition, HIV 1 Gag Pol polyprotein, FRET biochemical assay, screening (AID 372)). Settings: HIV-1 RT RNase H, FRET RNA/DNA substrate fluorescence; at 10 µM; hits give high values.

SMILES	inhibition
N#Cc1c(-c2ccccc2)cc(-c2ccco2)c(C#N)c1N	18%
Cc1ccc(C)c(N(CC(=O)Nc2c(C)n(C)n(-c3ccccc3)c2=O)S(=O)(=O)c2ccccc2)c1	3%
COc1ccc(C(Nc2ccccc2)P(=O)(OC(C)C)OC(C)C)cc1 (stereo not given)	10%
COc1cccc(C2/C(=C(\O)c3ccc(Cl)cc3)C(=O)C(=O)N2CCCCCC(=O)O)c1 (stereo not given)	16%
COc1ccc2oc(=O)c(C(=O)Nc3cccc(Cl)c3)cc2c1	5%
CCc1ccc2oc(-c3ccc(NC(=S)NC(=O)c4ccc(OC)c([N+](=O)[O-])c4)cc3)nc2c1	19%
COc1ccc(NC(=O)/C(C#N)=C/c2cccc(O)c2)cc1	12%
COC(=O)c1c(NC(=O)c2c(F)c(F)c(F)c(F)c2F)sc2c1CCCCC2	26%
CCN1C(=O)/C(=C2\SC(=O)N(Cc3ccccc3)C2=O)c2ccccc21	59% (active)
Cc1ccc(C)c(NS(=O)(=O)c2cc(Cl)ccc2Cl)c1	47%
O=C(NC(=S)Nc1cc(Cl)c(Cl)cc1Cl)c1ccc(Cl)cc1	54% (active)
COc1ccc(CNC(=O)CN(c2ccccc2OC)S(=O)(=O)c2ccccc2)cc1	9%
O=C(COc1ccc(Cl)cc1Cl)n1cc([N+](=O)[O-])cn1	6%
Oc1ccc(/C=N/Nc2nncc(-c3ccccc3)n2)cc1	5%
O=C(NCc1ccco1)c1ccc(-c2cc(Cl)ccc2Cl)o1	31%
CCN(CC)S(=O)(=O)c1ccc(Cl)c(C(=O)Nc2ccc(OC)cc2)c1	0%
O=C(N/N=C/c1ccc(Cl)cc1Cl)c1ccccc1Cl	5%
CC1(C)OC(=O)C(=Cc2ccc(I)o2)C(=O)O1	53% (active)
Cc1nn(S(=O)(=O)c2ccc([N+](=O)[O-])cc2)c(C)c1Sc1ccc([N+](=O)[O-])cc1	18%
CC(=O)COc1ccc2c(c1)oc(=O)c1ccccc12	7%
CCCC(=O)Nc1ccc(N2CCOCC2)c(Cl)c1	0%
CCc1ccc(-c2nc3cc(NC(=O)COc4ccc([N+](=O)[O-])cc4)ccc3o2)cc1	43%
Cc1cc2nc(-c3ccc(C)c(NC(=O)c4cccc([N+](=O)[O-])c4)c3)oc2cc1C	15%
CCOC(=O)c1c[nH]c2ccc(Cl)cc2c1=O	14%

SMILES	inhibition
CCCCNCCOc1ccccc1OCC	12%
COc1cc2ccccc2cc1C(=O)Nc1ccc(C)c(NC(=O)c2cc3ccccc3cc2OC)c1	28%
N/C(=N/OC(=O)c1cccc([N+](=O)[O-])c1)c1nonc1N	14%
COc1cc(/C=C2\SC(=S)NC2=O)ccc1OCCOc1ccccc1Cl	51% (active)
O=C(O)C1CN(S(=O)(=O)c2ccccc2)CCN1S(=O)(=O)c1ccccc1 (stereo not given)	8%
Cc1ccc2nc(-c3ccc(NC(=S)NC(=O)c4ccc(F)cc4)cc3)oc2c1	45%
O=C1C2C3C=CC(C3)C2C(=O)N1CNc1ccccc1 (stereo not given)	6%
C=CCN1C(=O)/C(=C\c2ccc(O)c(OCC)c2)C(=O)NC1=S	11%
CCOc1ccc(C(=O)Nc2ccc(CC)cc2)cc1[N+](=O)[O-]	9%
CC(C)OC(=O)c1ccc(NC(=O)c2ccc(Br)cc2)cc1	11%
CCOc1ccc(NC(=S)NC(=O)/C=C/c2ccc(OC)cc2)c([N+](=O)[O-])c1	60% (active)
O=C(Nc1ccc(-c2ccc(NC(=O)c3ccccc3Cl)c(Cl)c2)cc1Cl)c1ccccc1Cl	51% (active)
O=C(Cc1ccccc1)Nc1ccc(C(=O)Nc2ccc(Cl)cc2Cl)cc1	59% (active)
Cc1cc(/C=N/NC(N)=S)c(C)n1-c1ccc(Cl)cc1	23%
O=C(Nc1ccc(-c2nc3ccccc3o2)cc1)c1cccs1	5%
O=C(Nc1nc2ccc3ccccc3c2s1)c1ccc(C(=O)c2ccccc2)cc1	18%
O=C(O)c1ccc(-c2ccc(/C=C3/SC(=O)N(c4ccccc4)C3=O)o2)cc1	15%
CCc1ccc2oc(-c3ccc(NC(=S)NC(=O)c4cccc(F)c4)cc3)nc2c1	59% (active)
O=C1NC(=O)N(Cc2ccco2)C(=O)/C1=C/c1ccc(OCCOc2ccccc2)cc1	13%
CCCC(=O)Nc1ccc(NC(=O)c2ccccc2[N+](=O)[O-])cc1	7%
NC(=O)CSc1nc(-c2ccccc2)c(-c2ccccc2)o1	37%
CCOC(=O)c1c(NC(C)=O)sc2c1CCN(C(=O)OCC)C2	9%
CC(=O)Nc1ccc(C(=O)Nc2ccc(-c3nc4ccccc4[nH]3)cc2)cc1	3%
COc1ccc(C2CC(=O)C3=C(C2)NC(C)=C(C(=O)OCC(C)C)C3c2cc3c(cc2Cl)OCO3)cc1 (stereo not given)	10%

SMILES	inhibition
Cc1ccccc1NC(=O)c1c(NC(=O)c2ccco2)sc2c1CCC2	24%
COc1cc(C=C2C(=O)c3ccccc3C2=O)ccc1OCc1ccc(F)cc1	7%
O=C(/C=C/c1cccc([N+](=O)[O-])c1)Nc1ccc2nn(-c3ccccc3)nc2c1	43%
CCCOc1ccc(/C=C2/C(=O)NC(=O)N2C(C)=O)cc1OC	0%
CCOc1ccc(N(CC(=O)Nc2cccc(C(C)=O)c2)S(C)(=O)=O)cc1	51% (active)
CCOC(=O)C1=C(C)N=c2s/c(=C\c3ccc(-c4ccc(C)c([N+](=O)[O-])c4)o3)c(=O)n2C1c1ccc(OC)c(OC)c1 (stereo not given)	18%
Cc1cc(C)c2oc(-c3cccc(NC(=O)c4ccc(Cl)cc4)c3)nc2c1	53% (active)
CCOC(=O)CNC(=O)c1ccc([N+](=O)[O-])cc1	4%
CCOC(=O)C1=C(C)N=c2s/c(=C/c3ccc(-c4ccc(C)c([N+](=O)[O-])c4)o3)c(=O)n2C1c1ccc(N(C)C)cc1 (stereo not given)	43%
COc1ccc(C(=O)Nc2cccc(-c3nc4cc(C)c(C)cc4o3)c2)cc1[N+](=O)[O-]	52% (active)
O=c1c(O)c(-c2ccc3c(c2)OCO3)oc2ccccc12	0%
O=C(Nc1ccc(N2CCCCC2)cc1)c1ccc(-c2ccccc2)cc1	28%
O=Cc1cc(Cl)c(OCc2ccc(F)cc2)c(Cl)c1	41%
S=C(NCc1ccccc1)N/N=C/c1ccco1	22%
N#C/C(=C/c1ccc(Sc2ccccc2)o1)C(=O)NCc1ccccc1	25%
Cc1ccc(/C(O)=C/c2nc3ccc([N+](=O)[O-])cc3oc2=O)o1	10%
CCC(=O)N(Cc1ccco1)C1CC(=O)N(c2ccccc2)C1=O (stereo not given)	0%
Oc1ccc(C=Nc2ccc(O)cc2)cc1	4%
O=C(/C=C/c1ccc(-c2ccccc2[N+](=O)[O-])o1)Nc1ccc(-c2nc3cc(Cl)ccc3o2)cc1	53% (active)
CCOC(=O)c1c(NC(C)=O)sc2c1CCc1ccccc1-2	1%
N#Cc1ccccc1COc1ccc(/C=C2/SC(=S)NC2=O)cc1Br	52% (active)
COc1cc(/C=C2/SC(=S)NC2=O)ccc1OC(C)C	1%
O=C(O)CCCCCN1C(=O)C(=O)/C(=C(/O)c2ccc(Cl)cc2)C1c1ccccc1 (stereo not given)	13%
CCOC(=O)c1c(NC(=O)c2ccc(S(=O)(=O)N3CCCCCC3)cc2)sc2c1CCC2	6%

SMILES	inhibition
Cc1cc2nn(-c3ccc(Cl)cc3)nc2cc1NC(=O)c1cc(Cl)ccc1Cl	52% (active)
O=C(COc1ccccc1Cl)Nc1cccc(S(=O)(=O)c2cccc(NC(=O)COc3ccccc3Cl)c2)c1	54% (active)
CCN1C(=O)/C(=C\c2ccc(O)cc2O)SC1=S	70% (active)
CCNC(=O)C(=O)Nc1ccccc1C	5%
CCOC(=O)c1c(NC(=S)NC(=O)c2ccccc2)sc2c1CC(C(C)C)OC2 (stereo not given)	12%
COc1ccc(OCC(=O)Nc2ccc(-c3nc4cc(C)ccc4o3)cc2)cc1	19%
O=S(=O)(N=Nc1c(O)[nH]c2ccc(Br)cc12)c1cccc2ccccc12	9%
O=C1NC(=S)N(c2ccccc2F)C(=O)/C1=C/c1ccc(N2CCCC2)o1	14%
COc1ccc(OC)c(C=Nc2ccc(I)cc2)c1	9%
Cc1cccc(/C=C2\C(=O)NC(=O)N(c3cccc(Br)c3)C2=O)c1	10%
O=C(N/N=C/c1ccc(O)cc1O)c1cc(Br)cc(Br)c1O	12%
Cc1ccc(N2C(=O)NC(=O)/C(=C\c3ccc(OCC(=O)O)c(Br)c3)C2=O)cc1	3%
COc1cc(OC)cc(C(=O)Nc2cccc(-c3nc4ccccc4s3)c2)c1	5%
COC(=O)c1cc(C(=O)N2CCC(C(=O)OC)CC2)cc([N+](=O)[O-])c1	7%
COc1cc(OC)cc(C(=O)Nc2ccc(N3CCN(C(=O)c4ccccc4)CC3)cc2)c1	31%
COc1ccc(OC)c(N(CC(=O)N(Cc2ccccc2)Cc2ccccc2)S(=O)(=O)c2ccccc2)c1	21%
COc1ccc([N+](=O)[O-])cc1N(CC(O)CN1CCCCC1)S(=O)(=O)c1ccc(C)cc1 (stereo not given)	12%
CC(=O)Nc1ccc(NC(=O)c2cccc3ccccc23)cc1	32%
CC(/C=C/c1ccco1)=N/NC(=O)COc1cccc(Cl)c1	14%
CS/C(N)=N\N=C\c1cc([N+](=O)[O-])ccc1O	18%
O=C1C(Cc2ccccc2)S/C(=N/N=C/c2cccc([N+](=O)[O-])c2)N1c1ccccc1 (stereo not given)	20%
O=C(N/N=C/c1coc2ccccc2c1=O)c1cc(O)cc(O)c1	55% (active)
Cc1cccc(N2C(=O)c3ccc(-c4nc5ccccc5c(=O)o4)cc3C2=O)c1C	10%
